# Measured values taken from publication PMC7862700, “An all-to-all approach to the identification of sequence-specific readers for epigenetic DNA modifications on cytosine”.
# Biological target: T1, ETS2 (Homo sapiens, UniProt P15036 1-469)
# T1 sequence: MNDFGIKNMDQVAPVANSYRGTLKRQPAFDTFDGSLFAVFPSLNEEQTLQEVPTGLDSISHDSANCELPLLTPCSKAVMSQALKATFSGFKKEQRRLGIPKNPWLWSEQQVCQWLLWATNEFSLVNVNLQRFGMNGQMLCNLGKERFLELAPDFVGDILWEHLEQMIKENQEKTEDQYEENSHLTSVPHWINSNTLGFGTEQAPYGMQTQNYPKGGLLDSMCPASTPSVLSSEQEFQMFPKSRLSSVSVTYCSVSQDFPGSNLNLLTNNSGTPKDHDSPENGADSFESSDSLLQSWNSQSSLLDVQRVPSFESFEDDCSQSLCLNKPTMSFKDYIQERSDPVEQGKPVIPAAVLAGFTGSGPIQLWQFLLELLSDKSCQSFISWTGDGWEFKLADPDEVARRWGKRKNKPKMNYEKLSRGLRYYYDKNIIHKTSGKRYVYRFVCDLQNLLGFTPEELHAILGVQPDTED
# Assay: DAPPL (digital affinity profiling via proximity ligation, sequencing); 10 mM Tris-HCl pH 7.5, 50 mM NaCl, 1 mM DTT, 4% glycerol, room temperature, 30 min; GST-TFs on glutathione beads, 16-mer random dsDNA library, 0.1% formaldehyde crosslink after washing; high values mean tight binding
# Details: protein: recombinant; tags: N-terminal GST; dsDNA, one strand shown
# Summary of the method: (§1)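 Pools were built from human transcription factors expressed in yeast as GST fusions, captured on glutathione beads and DNA-barcoded, along with a tag-only sample. Incubation with 200 nmole of a 16-mer random double-stranded DNA library lasted 30 min at room temperature in Tris/NaCl/DTT/glycerol buffer, and was followed by washing, 0.1% formaldehyde crosslinking, proximity ligation, PCR amplification and Illumina NextSeq500 sequencing. Binding signal is the quotient of each hexamer's read frequency for a factor and its frequency for the tag-only sample.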
row,Sequence,binding signal
1,GTGTTT,"1.19 fold enrichment (6-mer frequency, TF over GST control)"
2,CCAACA,"1.03 fold enrichment (6-mer frequency, TF over GST control)"
3,TGTCCA,"1.14 fold enrichment (6-mer frequency, TF over GST control)"
4,CTGCAC,"1.12 fold enrichment (6-mer frequency, TF over GST control)"
5,TTGGGC,"1.12 fold enrichment (6-mer frequency, TF over GST control)"

# Biological target: T2, SPDEF (Homo sapiens, UniProt O95238 1-335)
# T2 sequence: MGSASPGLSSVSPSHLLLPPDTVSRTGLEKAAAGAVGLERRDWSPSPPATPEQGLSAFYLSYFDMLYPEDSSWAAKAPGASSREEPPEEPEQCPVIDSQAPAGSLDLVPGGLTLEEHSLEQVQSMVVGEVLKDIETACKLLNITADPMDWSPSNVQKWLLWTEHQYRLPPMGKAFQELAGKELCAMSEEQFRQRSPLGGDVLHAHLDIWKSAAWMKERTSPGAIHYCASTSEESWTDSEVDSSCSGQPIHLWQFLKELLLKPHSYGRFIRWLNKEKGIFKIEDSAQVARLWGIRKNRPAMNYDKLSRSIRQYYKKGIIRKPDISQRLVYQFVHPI
# Assay: as above
# Details: protein: recombinant; tags: N-terminal GST; dsDNA, one strand shown
# Summary of the method: as §1
row,Sequence,binding signal
1,GGTCTA,"1.08 fold enrichment (6-mer frequency, TF over GST control)"
2,CACCAT,"1.02 fold enrichment (6-mer frequency, TF over GST control)"
3,TGACGC,"1.13 fold enrichment (6-mer frequency, TF over GST control)"
4,CGCACT,"1.1 fold enrichment (6-mer frequency, TF over GST control)"
5,TTGGCC,"1.06 fold enrichment (6-mer frequency, TF over GST control)"
6,CTATGT,"1.12 fold enrichment (6-mer frequency, TF over GST control)"
7,GGAAGC,"1.55 fold enrichment (6-mer frequency, TF over GST control)"
8,ACCCAC,"1.21 fold enrichment (6-mer frequency, TF over GST control)"
9,TGAACC,"1.16 fold enrichment (6-mer frequency, TF over GST control)"
10,CCACAT,"1.22 fold enrichment (6-mer frequency, TF over GST control)"
11,AAGTCA,"1.18 fold enrichment (6-mer frequency, TF over GST control)"
12,CGTTAT,"1.08 fold enrichment (6-mer frequency, TF over GST control)"
13,CACCCG,"1.28 fold enrichment (6-mer frequency, TF over GST control)"
14,ACCCGG,"2.23 fold enrichment (6-mer frequency, TF over GST control)"
15,ACCGCT,"1.06 fold enrichment (6-mer frequency, TF over GST control)"
16,TGCACG,"1.11 fold enrichment (6-mer frequency, TF over GST control)"
17,TGCTGA,"1.11 fold enrichment (6-mer frequency, TF over GST control)"
18,CCCACC,"1.12 fold enrichment (6-mer frequency, TF over GST control)"
19,GCGGAA,"1.22 fold enrichment (6-mer frequency, TF over GST control)"

row,Sequence,binding signal
1,TCAATG,"1.12 fold enrichment (6-mer frequency, TF over GST control)"
2,ACCGCC,"1.29 fold enrichment (6-mer frequency, TF over GST control)"
3,GTTTTG,"1.24 fold enrichment (6-mer frequency, TF over GST control)"
4,GTTTCA,"1.22 fold enrichment (6-mer frequency, TF over GST control)"
5,ACCCCC,"1.1 fold enrichment (6-mer frequency, TF over GST control)"
6,CGGTTT,"1.36 fold enrichment (6-mer frequency, TF over GST control)"
7,CGGAAA,"2.03 fold enrichment (6-mer frequency, TF over GST control)"
8,GTAATG,"1.15 fold enrichment (6-mer frequency, TF over GST control)"
9,CCTTGT,"1.37 fold enrichment (6-mer frequency, TF over GST control)"
10,TGCAAT,"1.15 fold enrichment (6-mer frequency, TF over GST control)"
11,TTGTTG,"1.11 fold enrichment (6-mer frequency, TF over GST control)"
12,ATCACA,"1.05 fold enrichment (6-mer frequency, TF over GST control)"
13,GGTGTT,"1.1 fold enrichment (6-mer frequency, TF over GST control)"
14,GTGTTT,"1.22 fold enrichment (6-mer frequency, TF over GST control)"
15,CCAACA,"1.06 fold enrichment (6-mer frequency, TF over GST control)"
16,TGTCCA,"1.13 fold enrichment (6-mer frequency, TF over GST control)"
17,CTGCAC,"1.17 fold enrichment (6-mer frequency, TF over GST control)"
18,TTGGGC,"1 fold enrichment (6-mer frequency, TF over GST control)"

# Biological target: T3, ETV7 (Homo sapiens, UniProt Q9Y603 1-341)
# T3 sequence: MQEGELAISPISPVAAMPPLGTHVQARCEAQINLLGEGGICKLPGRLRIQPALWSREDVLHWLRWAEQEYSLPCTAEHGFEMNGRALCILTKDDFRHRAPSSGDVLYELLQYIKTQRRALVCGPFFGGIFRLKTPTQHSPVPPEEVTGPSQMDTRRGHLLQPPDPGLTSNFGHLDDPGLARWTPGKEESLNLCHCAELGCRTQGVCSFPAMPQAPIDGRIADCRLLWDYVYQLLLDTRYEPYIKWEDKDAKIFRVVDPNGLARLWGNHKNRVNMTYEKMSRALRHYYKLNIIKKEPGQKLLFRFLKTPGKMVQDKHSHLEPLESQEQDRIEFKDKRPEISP
# Assay: as above
# Details: protein: recombinant; tags: N-terminal GST; dsDNA, one strand shown
# Summary of the method: as §1
row,Sequence,binding signal
1,CACCAT,"1.15 fold enrichment (6-mer frequency, TF over GST control)"
2,TGACGC,"1.13 fold enrichment (6-mer frequency, TF over GST control)"
3,CGCACT,"1.27 fold enrichment (6-mer frequency, TF over GST control)"
4,TTGGCC,"1.12 fold enrichment (6-mer frequency, TF over GST control)"
5,CTATGT,"1.3 fold enrichment (6-mer frequency, TF over GST control)"
6,GGAAGC,"1.62 fold enrichment (6-mer frequency, TF over GST control)"
7,ACCCAC,"1.18 fold enrichment (6-mer frequency, TF over GST control)"
8,GGCTTG,"1.14 fold enrichment (6-mer frequency, TF over GST control)"
9,TGAACC,"1.06 fold enrichment (6-mer frequency, TF over GST control)"
10,CCACAT,"1.05 fold enrichment (6-mer frequency, TF over GST control)"
11,AAGTCA,"1.24 fold enrichment (6-mer frequency, TF over GST control)"
12,CGTTAT,"1.21 fold enrichment (6-mer frequency, TF over GST control)"
13,CACCCG,"1.15 fold enrichment (6-mer frequency, TF over GST control)"
14,ACCCGG,"1.55 fold enrichment (6-mer frequency, TF over GST control)"
15,ACCGCT,"1.13 fold enrichment (6-mer frequency, TF over GST control)"
16,TGCACG,"1.19 fold enrichment (6-mer frequency, TF over GST control)"
17,TGCTGA,"1.07 fold enrichment (6-mer frequency, TF over GST control)"
18,TCATGG,"1.1 fold enrichment (6-mer frequency, TF over GST control)"
19,CCCACC,"1.08 fold enrichment (6-mer frequency, TF over GST control)"

row,Sequence,binding signal
1,GCGGAA,"1.26 fold enrichment (6-mer frequency, TF over GST control)"
2,ACCGCC,"1.21 fold enrichment (6-mer frequency, TF over GST control)"
3,TCAGCA,"1.11 fold enrichment (6-mer frequency, TF over GST control)"
4,GTTTTG,"1.13 fold enrichment (6-mer frequency, TF over GST control)"
5,GTTTCA,"1.21 fold enrichment (6-mer frequency, TF over GST control)"
6,ACCCCC,"1.08 fold enrichment (6-mer frequency, TF over GST control)"
7,CGGTTT,"1.2 fold enrichment (6-mer frequency, TF over GST control)"
8,CGGAAA,"1.97 fold enrichment (6-mer frequency, TF over GST control)"
9,GTAATG,"1.05 fold enrichment (6-mer frequency, TF over GST control)"
10,CCTTGT,"1.19 fold enrichment (6-mer frequency, TF over GST control)"
11,TGCAAT,"1.2 fold enrichment (6-mer frequency, TF over GST control)"
12,TTGTTG,"1.12 fold enrichment (6-mer frequency, TF over GST control)"
13,GGTGTT,"1.01 fold enrichment (6-mer frequency, TF over GST control)"
14,GTGTTT,"1.2 fold enrichment (6-mer frequency, TF over GST control)"
15,CCAACA,"1.05 fold enrichment (6-mer frequency, TF over GST control)"
16,TGTCCA,"1.18 fold enrichment (6-mer frequency, TF over GST control)"
17,CTGCAC,"1.05 fold enrichment (6-mer frequency, TF over GST control)"
18,TTGGGC,"1.09 fold enrichment (6-mer frequency, TF over GST control)"

# Biological target: T4, ELF5 (Homo sapiens, UniProt Q9UKW6-2 1-255)
# T4 sequence: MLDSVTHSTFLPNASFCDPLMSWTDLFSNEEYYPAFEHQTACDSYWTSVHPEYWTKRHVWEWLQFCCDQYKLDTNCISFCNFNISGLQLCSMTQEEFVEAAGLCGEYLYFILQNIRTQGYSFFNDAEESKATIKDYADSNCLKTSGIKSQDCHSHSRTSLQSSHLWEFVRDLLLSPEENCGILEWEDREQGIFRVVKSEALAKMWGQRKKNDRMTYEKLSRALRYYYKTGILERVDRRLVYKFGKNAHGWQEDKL
# Assay: as above
# Details: protein: recombinant; tags: N-terminal GST; dsDNA, one strand shown
# Summary of the method: as §1
row,Sequence,binding signal
1,GGTCTA,"1.04 fold enrichment (6-mer frequency, TF over GST control)"
2,CACCAT,"1.1 fold enrichment (6-mer frequency, TF over GST control)"
3,TGACGC,"1.19 fold enrichment (6-mer frequency, TF over GST control)"
4,CGCACT,"1.23 fold enrichment (6-mer frequency, TF over GST control)"
5,TTGGCC,"1.02 fold enrichment (6-mer frequency, TF over GST control)"
6,CTATGT,"1.1 fold enrichment (6-mer frequency, TF over GST control)"
7,GGAAGC,"1.95 fold enrichment (6-mer frequency, TF over GST control)"
8,ACCCAC,"1.19 fold enrichment (6-mer frequency, TF over GST control)"
9,TGAACC,"1.09 fold enrichment (6-mer frequency, TF over GST control)"
10,CCACAT,"1.15 fold enrichment (6-mer frequency, TF over GST control)"
11,AAGTCA,"1.21 fold enrichment (6-mer frequency, TF over GST control)"
12,CGTTAT,"1.05 fold enrichment (6-mer frequency, TF over GST control)"
13,CACCCG,"1.19 fold enrichment (6-mer frequency, TF over GST control)"
14,ACCCGG,"1.91 fold enrichment (6-mer frequency, TF over GST control)"
15,ACCGCT,"1.05 fold enrichment (6-mer frequency, TF over GST control)"
16,TGCACG,"1.02 fold enrichment (6-mer frequency, TF over GST control)"
17,TGCTGA,"1 fold enrichment (6-mer frequency, TF over GST control)"

row,Sequence,binding signal
1,TCATGG,"1.07 fold enrichment (6-mer frequency, TF over GST control)"
2,CCCACC,"1.15 fold enrichment (6-mer frequency, TF over GST control)"
3,GCGGAA,"1.67 fold enrichment (6-mer frequency, TF over GST control)"
4,ACCGCC,"1.23 fold enrichment (6-mer frequency, TF over GST control)"
5,GTTTTG,"1.13 fold enrichment (6-mer frequency, TF over GST control)"
6,GTTTCA,"1.35 fold enrichment (6-mer frequency, TF over GST control)"
7,ACCCCC,"1.12 fold enrichment (6-mer frequency, TF over GST control)"
8,CGGTTT,"1.31 fold enrichment (6-mer frequency, TF over GST control)"
9,CGGAAA,"2.58 fold enrichment (6-mer frequency, TF over GST control)"
10,GTAATG,"1.1 fold enrichment (6-mer frequency, TF over GST control)"
11,CCTTGT,"1.52 fold enrichment (6-mer frequency, TF over GST control)"
12,TGCAAT,"1.1 fold enrichment (6-mer frequency, TF over GST control)"
13,TTGTTG,"1.13 fold enrichment (6-mer frequency, TF over GST control)"
14,GTGTTT,"1.23 fold enrichment (6-mer frequency, TF over GST control)"
15,CCAACA,"1.01 fold enrichment (6-mer frequency, TF over GST control)"
16,TGTCCA,"1.05 fold enrichment (6-mer frequency, TF over GST control)"
17,CTGCAC,"1.1 fold enrichment (6-mer frequency, TF over GST control)"
